Most compounds without a hit are left out; they make up all but 2.9% or so of the library.
D3 antag – blocks the human D3 dopamine receptor | max response, negative = inhibition, % | hit rate 2.5% among 360,000 | P35462 | D3R cells, DiscoveRx beta-arrestin luminescence, antagonist mode; hits give low values; in the data active = max response below about -50%; inconclusive = no clear call, values can overlap the other calls; note: % is set by controls: 0 for no effect and ±100 for the full control effect
Target sequence (P35462 whole entry, looked up): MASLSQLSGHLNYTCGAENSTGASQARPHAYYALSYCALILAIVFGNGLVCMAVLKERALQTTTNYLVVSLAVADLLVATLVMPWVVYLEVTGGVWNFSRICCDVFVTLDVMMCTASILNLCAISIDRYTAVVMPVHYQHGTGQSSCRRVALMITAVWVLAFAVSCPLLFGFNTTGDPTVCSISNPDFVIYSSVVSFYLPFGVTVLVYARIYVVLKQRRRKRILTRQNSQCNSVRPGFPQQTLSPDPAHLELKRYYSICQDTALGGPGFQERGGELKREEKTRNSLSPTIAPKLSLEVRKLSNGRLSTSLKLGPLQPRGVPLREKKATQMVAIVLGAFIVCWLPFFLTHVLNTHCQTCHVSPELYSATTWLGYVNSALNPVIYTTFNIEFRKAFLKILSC
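Cells expressing the human receptor were seeded at 1500 cells/well, incubated overnight at 37 degrees C in 5% CO2, then exposed to library compounds with dopamine controls for 90 minutes at 37 degrees C before luminescent detection.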
a7 integrin act – activates integrin-mediated alleviation for muscular dystrophy; alpha7betagal myoblasts, beta-gal FDG fluorescence, 48 h; Potency, µM (titrated, usually from 38.3 µM), for inactives: at the highest dose activation, usual class: activators; hit rate 0.064% among 350,000; AID 624291;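 note: potency is the fitted concentration of half-maximal effect; 100% = response of the positive control SU9516; nearly all actives have a fitted effect of over 60% in size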
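Alpha7betagal+/- myoblasts (passage 13) were plated 16-24 hr, then exposed to compounds (1:260 dilution of DMSO stock) for 48 hours at 37C. After MPER lysis, β-galactosidase reporter activity was read as FDG fluorescence (ex 480/em 540) after 30 minutes.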
B2AR arrestin – agonists driving beta-arrestin recruitment to human beta2-adrenergic receptor. beta-arrestin recruitment to beta2AR, cell-based reporter. Potency, µM (top dose mostly 46.1 µM), inactives show at the top dose activation, actives largely listed as activators. AID 492947. P07550. hit rate 0.02% among 330,000;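 note: potency is the fitted concentration of half-maximal effect; 0% = DMSO controls and full agonism = EC100 isoproterenol or metaproterenol; nearly all actives have a fitted effect of over 65% in size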
mIDH1 inhibitor – inhibitors of human mutant IDH1 R132H. O75874. Potency, µM (highest dose often 76.6 µM), for inactives: at the top dose activity change, negative = inhibition, most hits filed as inhibitors. IDH1-R132H enzyme, NADPH consumption, diaphorase/resazurin fluorescence. hit rate 0.093% among 390,000; note: potency is the fitted concentration of half-maximal effect; % is set by controls: 0 for no effect and ±100 for the full control effect; nearly all actives have a fitted effect of over 65% in size
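IDH1-R132H (0.5 ug/mL) preincubated 30 min with compound, then NADPH (0.016 mM) and alpha-KG (2 mM) added; 80 min at RT, pH 7.5. Remaining NADPH coupled via diaphorase/resazurin to fluorescence (540/590 nm); concentration-response curves normalized to no-enzyme control.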
DRD3 agonist – activates the human D3 dopamine receptor | P35462 | D3R DiscoveRx beta-arrestin cells, luminescence, 90 min | max activation, % | hit rate 0.58% among 410,000 | AID 652048; in the data active = max activation above about 30%; note: 0% is about no effect
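Cells at 1500/well, incubated overnight, then treated with pinned compounds (dopamine as control) for 90 min at 37 degrees C. DiscoveRx reagent added for 30 - 60 minutes at room temperature; luminescence read.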
The depositor's hits bear a star; ? = inconclusive; / = not tested or not shown; [ ] = another dose, or the depositor's remark. Unless noted, calls come from the whole dose curve; as a rule, active = well fitted curve in the direction sought with a large enough effect; inconclusive = small, poorly fitted or top-dose-only effect, or another doubt; inactive = no such curve, though single readings can be large; an effect the other way counts as inactive or inconclusive.

SMILES	D3 antag	a7 integrin act	B2AR arrestin	mIDH1 inhibitor	DRD3 agonist
CSc1ccc(CCNC(=O)c2cc3n(n2)CCCN(Cc2ccc(C)cc2)C3=O)cc1	/	/	/	-9%	8
COc1ccc(CCN2C(=O)CN(C3CCCCCC3)C(=O)C2c2ccc(Cl)cc2)cc1OC (configuration not stated)	/	/	/	-9%	-6
CN(C)CCCN(C(=O)CCOc1ccccc1)c1nc2c(F)cccc2s1	-99*	-66%	0%	7%	-14
CC(=O)N1N=C(c2cccc([N+](=O)[O-])c2)OC1c1ccccc1Cl (configuration not stated)	-60*	-23%	0%	2%	-3
C/C=C/c1cc(CN2CCN(c3ccccc3)CC2)c(O)c(OC)c1	-98*	-10%	0%	2%	-20
O=C1CC(c2nc3ccccc3n2Cc2c(F)cccc2Cl)CN1c1cccc(C(F)(F)F)c1 (configuration not stated)	/	/	/	/	-2
Cc1ccc(S(=O)(=O)N/N=C\c2cn(-c3ccccc3)nc2-c2ccccc2)cc1	11	?	0%	-2%	17
CCOC(=O)C1CCN(Cc2ccc(F)cc2)CC1	?	2%	-1%	8%	-48
COc1cccc(C(c2nnnn2C(C)(C)C)N2CCN(C/C=C/c3ccccc3)CC2)c1OC (configuration not stated)	-102*	/	/	/	-21
Cc1cc(Br)ccc1OCCCCN1CCC(C)CC1	-76*	-40%	0%	9%	-27
c1cncc(-c2nn3c(Cn4nnc5ccccc54)nnc3s2)c1	19	6%	0%	0%	51*
COc1ccc(C(CNC(=O)COc2ccc(Cl)cc2C)N2CCCCC2)cc1 (configuration not stated)	-13	?	0%	-5%	-16
COc1cc(NCCCCC(C)N)c2nccc(C)c2c1 (configuration not stated)	1	-51%	/	17%	0
CCc1ccc([C@@H]2CC=C(C(=O)O)[C@H](c3ccc(C(C)(C)C)cc3)N2S(=O)(=O)c2ccc(C)cc2)cc1	27	-24%	2%	-35%	31*
CCOc1cc(NC(=O)c2ccccn2)c(OCC)cc1NC(=O)c1ccc(C)cc1	37	24%	0%	15%	-1
O=C(O)c1ccccc1-c1ccccc1C(=O)Nc1nc2ccccc2s1	-2	-3%	1%	7%	10
CCOc1ccc(S(=O)(=O)N2CCN(S(=O)(=O)c3ccc(C(C)=O)cc3)CC2)cc1	-1	6%	0%	-2%	3
Cc1cccc(NC(=O)N2CCN(C(=O)c3nsc4ccccc34)CC2)c1C	/	/	/	-4%	2
CC(C)c1ccc(NC(=O)CN2C(=O)c3ccccc3S2(=O)=O)cc1	-16	10µM*	0%	5%	-8
Cc1ccc2c(c1)[C@@H]1[C@H](CO2)[C@H](c2ccccc2)[C@@]2(C)C(=O)N[C@H](C)C(=O)N12	8	-21%	0%	-12%	31*
O=C1C=C(NC2CCCC2)CC(c2ccccc2)C1 (configuration not stated)	-2	-1%	3.5µM*	9%	5
CCCCC(=O)NC(c1ccc([N+](=O)[O-])cc1)c1c(O)ccc2ccccc12 (configuration not stated)	-52*	-58%	6%	10%	-20
CC(=NNC1=NCCN1)c1cn(C2=NCCN2)nc1C	-50*	/	/	/	-5
ONC(=Nc1cccc(C(F)(F)F)c1)c1cccnc1	-63*	0%	0%	9%	-2
Cn1sccc1=O	-71*	/	0%	0%	-17
O=[N+]([O-])c1ccccc1/C=N\N1CCN(Cc2ccccc2Cl)CC1	0	-19%	0%	-3%	-14
CCn1c(=O)c2cc(C(=O)N3CCN(c4cccc(OC)c4)CC3)sc2c2ccccc21	/	/	/	17%	-10
Cc1ccc(C(=O)c2cc([N+](=O)[O-])ccc2N2CCCCC2)cc1	-65*	-32%	0%	-7%	-8
Cc1cc(Br)cn2c(Cc3ccccc3)c(-c3cccc(Br)c3)nc12	-51*	/	/	/	-12

Screening data (PubChem BioAssay)
